The source of these data is PubChem BioAssay (NCATS).

Common to all, as to assay: Primary qHTS to identify gynecologic anti-cancer compounds using libraries of approved drugs and bioactive compounds (AID 1345084); also: nearly all actives have a fitted effect of over 55% in size
Holding throughout (details): Gynecologic cancer cell panel viability, ATPlite luminescence, 48 h; series mostly up to 57.5 µM

One test deals with PA-1. In outline:
(§1)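 Five-point cytotoxicity, 48 h drug exposure at 37 C, 5% CO2, on cells seeded 16 h beforehand. ATP content read by ATPlite luminescence.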

A further test concerns SKOV3. The procedure, abridged:
as §1

The next test has as its system Tov-21-G. The procedure, abridged:
as §1

In the next test the test system is Tov112D. In outline:
as §1

Results filed as inconclusive are left out. Unmarked numbers belong to inactive results. Active and inactive are the calls of the source. Calls follow the shape of the dose curve; as a rule, active = well fitted cell-killing curve with a large enough effect; inconclusive = small, poorly fitted or top-dose-only effect, or effect the other way; inactive = flat fitted curve, though single readings scatter.
Potency is read from the fitted curve at half-maximal effect.

As for `CCN(CC)CC(=O)Oc1ccc(NC(C)=O)cc1`, the Potency result in the test with PA-1, with SKOV3, with Tov-21-G and with Tov112D was “inactive” in each case.

Turning to `COc1c(N2C[C@@H]3CCCN[C@@H]3C2)c(F)cc2c(=O)c(C(=O)O)cn(C3CC3)c12`, the Potency entry in the test on PA-1, with SKOV3, in the test with Tov-21-G and in the test with Tov112D was “inactive” in each case.

As to `Nc1ncnc2n[nH]c(Nc3ccc(F)cc3)c12`, the Potency with PA-1 is 25.1 µM (active).

Turning to `COc1ccc(/C(C)=C/C(=O)O)c(OC)c1`, the Potency result in the test with PA-1, with SKOV3, in the test on Tov-21-G and with Tov112D was “inactive” in each case.

Consider `CCc1cccc2c(CCO)c[nH]c12`, for which the Potency result with PA-1, in the test on SKOV3, in the test on Tov-21-G and with Tov112D was “inactive” throughout.

As for `CC(C)=CCNc1ncnc2c1ncn2[C@@H]1O[C@H](CO)[C@@H](O)[C@H]1O`, the Potency in the test with PA-1 is 7.94 µM (active); in the test on SKOV3, 11.2 µM (active); in the test on Tov-21-G, 10 µM (active); with Tov112D, 7.08 µM (active).

As to `CCCCC(CC)CNC(=O)CC(C)OC(=O)CCC(=O)O` (stereo unspecified), the Potency result in the test on PA-1, with SKOV3, with Tov-21-G and in the test with Tov112D was “inactive” each time.

For `Cc1ccc(C(C)OC(=O)C2(C)CCC(C(=O)O)C2(C)C)cc1` (stereo unspecified), the Potency result with PA-1, in the test with SKOV3, in the test with Tov-21-G and with Tov112D was “inactive” throughout.

Regarding `CC1(C)OC(=O)Nc2ccc(Br)cc21`, the Potency result with PA-1, with SKOV3, with Tov-21-G and with Tov112D was “inactive” throughout.

Regarding `Cc1onc(-c2c(Cl)cccc2Cl)c1C(=O)Cl`, the Potency entry in the test with PA-1, with SKOV3, in the test on Tov-21-G and in the test on Tov112D was “inactive” throughout.

For `Cc1ccc2c(Cl)cc(Cl)c(O)c2n1`, the Potency entry in the test on PA-1, in the test with SKOV3, with Tov-21-G and in the test with Tov112D was “inactive” throughout.

For `COc1ccc2cc(C=O)ccc2c1`, the Potency entry with PA-1, in the test with SKOV3, with Tov-21-G and with Tov112D was “inactive” throughout.

For `C=C(C)C(=O)OCC(O)CO` (stereo unspecified), the Potency result in the test with PA-1, in the test with SKOV3, in the test with Tov-21-G and in the test with Tov112D was “inactive” throughout.

For the compound `CC(CC(C#N)(c1ccccc1)C(C)C)N(C)C` (stereo unspecified), the Potency entry with PA-1, in the test on SKOV3, in the test with Tov-21-G and in the test with Tov112D was “inactive” in each case.

For `Cc1cccc(N(C)C(=S)Oc2ccc3c(c2)C2CCC3C2)c1` (stereo unspecified), the Potency result with PA-1, in the test with SKOV3, with Tov-21-G and in the test on Tov112D was “inactive” in each case.

Consider `CCOC(=O)C(O)c1ccccc1` (stereo unspecified), for which the Potency entry in the test on PA-1, with SKOV3, in the test on Tov-21-G and in the test with Tov112D was “inactive” in each case.

In the case of `N#Cc1cc(NC(=O)C(=O)O)c(Cl)c(NC(=O)C(=O)O)c1`, the Potency result in the test on PA-1, with SKOV3, in the test with Tov-21-G and in the test with Tov112D was “inactive” throughout.

For the compound `Cc1ccc(-c2ccccc2C#N)cc1`, the Potency entry in the test on PA-1, in the test on SKOV3, in the test with Tov-21-G and with Tov112D was “inactive” in each case.

Take `C[C@H]1C[C@H]2[C@@H]3CCC4=CC(=O)C=C[C@]4(C)[C@H]3C(=O)C[C@]2(C)[C@@]1(O)C(=O)CO`: the Potency entry in the test on PA-1, in the test on SKOV3, in the test on Tov-21-G and with Tov112D was “inactive” each time.

Turning to `Nc1ncnc2c1ncn2Cc1c(F)cccc1Cl`, the Potency entry in the test with PA-1, in the test on SKOV3, in the test with Tov-21-G and in the test with Tov112D was “inactive” each time.

For `Cc1cccc(C)c1NC(=O)c1ccc(N)cc1`, the Potency entry in the test on PA-1, in the test on SKOV3, with Tov-21-G and with Tov112D was “inactive” in each case.

For `CCC[C@H](N[C@@H](C)C(=O)N1[C@H](C(=O)O)C[C@@H]2CCCC[C@@H]21)C(=O)OCC`, the Potency result in the test on PA-1, in the test with SKOV3, with Tov-21-G and in the test on Tov112D was “inactive” throughout.

`Nc1ccc(C(=O)N2CC3CC(CN(Cc4ccccc4)C3)C2)cc1`: the Potency result in the test on PA-1, in the test with SKOV3, in the test with Tov-21-G and with Tov112D was “inactive” in each case.

Take `Nc1cc(C(F)(F)F)ccc1S`: the Potency result with PA-1, in the test on SKOV3, with Tov-21-G and in the test with Tov112D was “inactive” throughout.

Regarding `COc1cc2c(cc1OC)C(=O)CC2`, the Potency entry in the test with PA-1, in the test with SKOV3, in the test on Tov-21-G and in the test with Tov112D was “inactive” each time.

For the compound `OC1(c2ccccc2)CCNCC1`, the Potency entry with PA-1, with SKOV3, in the test with Tov-21-G and in the test on Tov112D was “inactive” each time.

On to `O=C1Cc2cc(Cl)ccc2N1`, for which the Potency result in the test with PA-1, with SKOV3, in the test on Tov-21-G and in the test on Tov112D was “inactive” throughout.

With `CCOc1c(N2CCOCC2)cnn(C)c1=O`, the Potency entry in the test on PA-1, in the test with SKOV3, in the test on Tov-21-G and in the test on Tov112D was “inactive” in each case.

On to `CCCOc1ccc2c(c1)CC[C@@H]1[C@@H]2CC[C@]2(C)C(OC)CC[C@@H]12` (stereo partly specified), for which the Potency result with PA-1, with SKOV3, in the test with Tov-21-G and in the test on Tov112D was “inactive” throughout.

As for `C[C@@H]1C[C@H]2[C@@H]3CCC4=CC(=O)C=C[C@]4(C)[C@@]3(F)[C@@H](O)C[C@]2(C)[C@@]1(O)C(=O)COC(=O)c1ccncc1`, the Potency entry with PA-1, in the test on SKOV3, in the test with Tov-21-G and in the test with Tov112D was “inactive” each time.

As to `O=C(O)c1cn(C2CC2)c2cc(Cl)c(F)cc2c1=O`, the Potency result in the test with PA-1, in the test with SKOV3, in the test with Tov-21-G and in the test with Tov112D was “inactive” throughout.
